These results are taken from article PMC4336329 (PLoS ONE, 2015).

The campaign covered roughly 310,000 compounds. About 14,000 (4.5%) showed an effect of 50% or more. Effects have a minus sign here. This is one part of a sample in which strong results are shown more often than they occur.
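Note: peak tail current of the secondary pulse compared with the same well before compound.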

The assay deals with human ether-à-go-go-related gene (hERG) potassium channel (human, UniProt Q12809). Description: primary screen, population patch clamp on CHO cells stably expressing hERG; higher = less effect of the substance.
Sequence of human ether-à-go-go-related gene (hERG) potassium channel (Q12809 whole entry, looked up): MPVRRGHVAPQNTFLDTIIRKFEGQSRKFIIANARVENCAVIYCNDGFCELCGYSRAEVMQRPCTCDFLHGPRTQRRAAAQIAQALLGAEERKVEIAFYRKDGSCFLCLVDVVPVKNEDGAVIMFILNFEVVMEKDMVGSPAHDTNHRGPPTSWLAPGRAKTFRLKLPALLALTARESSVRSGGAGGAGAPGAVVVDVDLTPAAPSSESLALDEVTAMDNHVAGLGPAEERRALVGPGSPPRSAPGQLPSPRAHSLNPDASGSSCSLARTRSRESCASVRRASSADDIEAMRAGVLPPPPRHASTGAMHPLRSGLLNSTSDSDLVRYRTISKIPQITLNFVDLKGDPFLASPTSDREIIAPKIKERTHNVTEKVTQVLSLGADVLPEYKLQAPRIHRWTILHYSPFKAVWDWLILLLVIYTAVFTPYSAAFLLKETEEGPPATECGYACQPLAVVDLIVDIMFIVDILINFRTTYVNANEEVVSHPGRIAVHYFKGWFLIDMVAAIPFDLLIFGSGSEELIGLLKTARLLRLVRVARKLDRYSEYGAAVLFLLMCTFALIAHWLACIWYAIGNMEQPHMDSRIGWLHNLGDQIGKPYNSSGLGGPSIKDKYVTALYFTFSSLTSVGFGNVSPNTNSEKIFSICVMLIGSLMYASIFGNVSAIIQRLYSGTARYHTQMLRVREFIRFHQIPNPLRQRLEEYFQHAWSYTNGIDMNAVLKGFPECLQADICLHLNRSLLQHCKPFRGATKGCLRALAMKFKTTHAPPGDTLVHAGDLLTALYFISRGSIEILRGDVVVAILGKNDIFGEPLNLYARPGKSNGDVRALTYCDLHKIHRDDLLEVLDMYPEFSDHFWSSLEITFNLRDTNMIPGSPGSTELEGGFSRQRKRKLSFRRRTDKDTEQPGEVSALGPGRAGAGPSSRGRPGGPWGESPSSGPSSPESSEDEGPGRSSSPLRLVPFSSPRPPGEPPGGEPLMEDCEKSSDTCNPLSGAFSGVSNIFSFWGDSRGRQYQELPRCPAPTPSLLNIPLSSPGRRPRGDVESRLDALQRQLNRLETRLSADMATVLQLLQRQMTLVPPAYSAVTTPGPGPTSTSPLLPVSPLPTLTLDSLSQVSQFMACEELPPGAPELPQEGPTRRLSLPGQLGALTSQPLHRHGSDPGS
Turning to `CCOC(=O)c1ccc(NC(=O)NCc2ccccc2)cc1`, the “hERG current change (%, negative = inhibition) at 10uM” value is -9.51%.
With `CC1CN(CCCOc2ccccc2-c2ccccc2)CC(C)O1.O=C(O)C(=O)O` (stereo not drawn), the “hERG current change (%, negative = inhibition) at 10uM” value was -47.2%.
The result for `Cc1cc(Cl)ccc1OCC(=O)Nc1cccc(S(=O)(=O)N2CCCC2)c1` reads -1.87%; that for `Cc1c(C(=O)NCCN2CCCC(O)C2)oc2c(F)cccc12` (stereo not drawn), -1.78%.
In the case of `CC1Sc2ccc(S(=O)(=O)N3CCC(C(=O)N(C)Cc4ccco4)CC3)cc2NC1=O` (stereo not drawn), the “hERG current change (%, negative = inhibition) at 10uM” value is -24.7%.
For `COc1ccc(Cn2nnnc2C(c2cc3cccc(C)c3[nH]c2=O)N2CCN(C)CC2)cc1` (stereo not drawn), the “hERG current change (%, negative = inhibition) at 10uM” value is listed as 29.6%.
Turning to `O=C(CN1CCOCC1)Nc1ccccc1Sc1ccccc1`, the “hERG current change (%, negative = inhibition) at 10uM” value came to -31.3%.
In the case of `CCOc1cccc2cc(C(=O)NCc3cccnc3)c(=O)oc12`, the “hERG current change (%, negative = inhibition) at 10uM” value turned out to be -1.94%.
For `COCCNC(=O)C(c1ccc(C)o1)N(C(=O)c1snc(C(N)=O)c1N)c1cc(C)cc(C)c1` (stereo not drawn) the value was -28.5%; for `Cc1cc(S(=O)(=O)NCC(c2ccc(F)cc2)N2CCN(C)CC2)ccc1F` (stereo not drawn), -68.4%; for `COc1ccccc1CSc1ncc(-c2ccc([N+](=O)[O-])cc2)[nH]1`, -13.8%.
In the case of `CCOc1ccc(OCC)c(NC(=O)C2CCN(S(=O)(=O)c3cccnc3)CC2)c1`, the “hERG current change (%, negative = inhibition) at 10uM” value is given as -29.9%.
For `O=C(/C=C/c1ccccc1)N/C(=C/c1ccccc1)C(=O)N1CCCCC1`, the “hERG current change (%, negative = inhibition) at 10uM” value was -58.7%.
Consider `O=C(CCCCCn1c(SCC(=O)c2ccccc2)nc2ccccc2c1=O)NCc1ccco1`, for which the “hERG current change (%, negative = inhibition) at 10uM” value was 10.8%.
`O=C(CSc1nc2c(cnn2-c2ccc(F)cc2)c(=O)[nH]1)N1CCCc2ccccc21`: the “hERG current change (%, negative = inhibition) at 10uM” value is recorded as 10.1%.
For `COc1ccc(-n2c(SC(C)C(=O)N3CCOCC3)nc3ccccc3c2=O)cc1` (stereo not drawn) the value was 6.84%; for `COCc1ccc(CN2CCCCC2C(=O)Nc2ccc(Oc3ccccc3)nc2)o1` (stereo not drawn), -0.373%.
In the case of `COc1cccc(CNn2cnnc2)c1OCc1ccccc1F`, the “hERG current change (%, negative = inhibition) at 10uM” value was 6.85%.
For the molecule `O=C(c1cn(-c2ccccc2)nc1-c1ccccc1)N1CCOCC1`, the “hERG current change (%, negative = inhibition) at 10uM” value amounted to -4.6%.
Regarding `CCN(CC)CCCNc1nc2ccccc2c2nc(-c3ccncc3)nn12`, the “hERG current change (%, negative = inhibition) at 10uM” value was -56.6%.
On to `O=[N+]([O-])c1ccc(N2CCN(c3ccc(O)cc3)CC2)c(Cl)c1`, for which the “hERG current change (%, negative = inhibition) at 10uM” value is given as -3.4%.
Regarding `COC(=O)CSc1ccc2nnc(-c3ccc(F)cc3)n2n1`, the “hERG current change (%, negative = inhibition) at 10uM” value was -43.7%.
Regarding `O=C(Cn1nc(Cc2ccncc2)c2ccccc2c1=O)N1CCc2ccccc2C1`, the “hERG current change (%, negative = inhibition) at 10uM” value is -44.4%.
For `O=C(NCCCn1ccnc1)/C(=C\c1cccnc1)NC(=O)c1ccccc1Br`, the “hERG current change (%, negative = inhibition) at 10uM” value is on record as 5.24%.
For `Clc1cccc(C[n+]2cc(-c3ccccc3)n3c2CCC3)c1.[Br-]`, the “hERG current change (%, negative = inhibition) at 10uM” value worked out at -25.7%.
For `CCN(CCn1cccn1)Cc1ccccc1OCC(O)CN1CCc2ccccc2C1` (stereo not drawn), the “hERG current change (%, negative = inhibition) at 10uM” value is recorded as -51.5%.
For the molecule `COc1ccc(/C=C2\SC(=S)N(NS(=O)(=O)c3ccccc3)C2=O)c(OC)c1`, the “hERG current change (%, negative = inhibition) at 10uM” value is -33.1%.
For `CC1(C)CC(=O)c2ccc(O)cc2O1`, the “hERG current change (%, negative = inhibition) at 10uM” value is recorded as 4.03%.
Consider `O=[N+]([O-])/C=C/c1ccc2c(ccn2Cc2ccccc2)c1`, for which the “hERG current change (%, negative = inhibition) at 10uM” value is 15.8%.
On to `COc1cccc(NC(=O)CN(C)CC(=O)NC(C)c2ccccc2)c1` (stereo not drawn), for which the “hERG current change (%, negative = inhibition) at 10uM” value came to -8.48%.
As for `CC(C)c1nc(SCC(=O)N2CCCCCC2)c2c(=O)n(C)c(=O)n(C)c2n1`, the “hERG current change (%, negative = inhibition) at 10uM” value is recorded as -11.2%.
In the case of `C/C(=N\NC(=S)Nc1c(C)cccc1C)c1cc2ccccc2o1`, the “hERG current change (%, negative = inhibition) at 10uM” value is on record as 15.1%.
For the molecule `COc1ccc(-c2c(S(=O)(=O)c3ccccc3)cnn2-c2ccccc2)cc1`, the “hERG current change (%, negative = inhibition) at 10uM” value is on record as -2.43%.
Consider `Cc1ccc(OCC(=O)NNC(=O)C2CCN(c3ncnc4sc(C)c(C)c34)CC2)cc1`, for which the “hERG current change (%, negative = inhibition) at 10uM” value is recorded as -50.7%.
Regarding `CC1CC(C)CN(Cc2nc(N)nc(Nc3ccc4ccccc4c3)n2)C1` (stereo not drawn), the “hERG current change (%, negative = inhibition) at 10uM” value is -79%.
As for `CCOc1ccccc1NC(=O)C(NCCN(C)C)c1ccccc1.O=C(O)C(=O)O` (stereo not drawn), the “hERG current change (%, negative = inhibition) at 10uM” value is recorded as -76.4%.
`CCS(=O)(=O)N1CCN(Cc2nc3ccccc3c(=O)[nH]2)CC1`: the “hERG current change (%, negative = inhibition) at 10uM” value turned out to be -12.9%.
Regarding `C=CCn1c(=N)c(C(=O)NCCCOC)cc2c(=O)n3cccc(C)c3nc21`, the “hERG current change (%, negative = inhibition) at 10uM” value is given as -73.5%.
Consider `O=C(NCCCl)C1Cc2c(ccc3ccccc23)O1` (stereo not drawn), for which the “hERG current change (%, negative = inhibition) at 10uM” value was found to be 7.97%.
As for `COc1ccc(OC)c(/C=C/C(=O)N(C)CC(=O)Nc2ccc(C)cc2)c1`, the “hERG current change (%, negative = inhibition) at 10uM” value is given as -18.3%.
For the molecule `CC(=O)c1ccc(OCC(O)CN2CCN(Cc3ccc4c(c3)OCO4)CC2)cc1` (stereo not drawn), the “hERG current change (%, negative = inhibition) at 10uM” value is reported as -34.8%.
Turning to `COC(=O)c1ccc(Nc2cc(C)nc3ccccc23)cc1.Cl`, the “hERG current change (%, negative = inhibition) at 10uM” value stood at -37.3%.
Take `O=C(CSc1nc2ccccc2c(=O)n1CCCN1CCOCC1)N1CCN(c2ccccc2)CC1`: the “hERG current change (%, negative = inhibition) at 10uM” value is listed as -70.6%.
`COc1ccc(CC(C)CC(=O)NCCc2ccc(OC)c(OC)c2)cc1` (stereo not drawn): the “hERG current change (%, negative = inhibition) at 10uM” value is 18.9%.
As for `COc1ccc(N2CCN(CC(=O)c3c[nH]c4ccccc34)CC2)cc1`, the “hERG current change (%, negative = inhibition) at 10uM” value is given as 8.09%.
For the molecule `Cl.O=C1c2cccc3cccc(c23)C(=O)N1CC1CCN(CC(O)COc2ccc3ccccc3c2)CC1` (stereo not drawn), the “hERG current change (%, negative = inhibition) at 10uM” value turned out to be -46.1%.
Regarding `O=C(CSc1nnc2ccc(-c3cccnc3)nn12)Nc1ccccc1F`, the “hERG current change (%, negative = inhibition) at 10uM” value is -39.2%.
For `Cc1ccc(NC(=O)c2nc[nH]c2C(=O)N2CCc3ccccc3C2)cc1` the value was 18.8%; for `CCCc1noc2c1/C(=N\O)CC(CC(C)SCC)C2` (stereo not drawn), -11.1%; for `O=C(Nc1ccccc1N1CCOCC1)c1ccc(F)c(S(=O)(=O)N2CCOCC2)c1`, -12.6%.
For `Cc1cc(NC(=O)c2cccc(S(=O)(=O)N3CCOCC3)c2)c2ccccc2n1` the value was -16.2%; for `Cn1c(=O)c2c(nc(SCC(=O)NCc3ccc4c(c3)OCO4)n2Cc2ccc(F)cc2)n(C)c1=O`, -63.1%.
On to `COc1ccccc1C(=O)O/N=C(/c1ccncc1)c1ccc([N+](=O)[O-])cc1`, for which the “hERG current change (%, negative = inhibition) at 10uM” value is on record as -67.9%.
`O=c1[nH]c2ccccc2n1C1CCCCC1`: the “hERG current change (%, negative = inhibition) at 10uM” value is recorded as -5.49%.
